Screening results from PubChem BioAssay.
The sample as a whole holds a higher share of hits than the screen did.
KDM5B inhibitor – KDM5B demethylase inhibition | Q9UGL1 | KDM5B demethylase, FDH-coupled NADH fluorescence (FDH is formaldehyde dehydrogenase) | Potency, µM (titrated, usually from 57.7 µM), hits mostly inhibitors | 220,000 compounds, 2.6% hits | AID 1347165; active means well fitted inhibition curve with a large enough effect; further: 0% is about no effect; nearly all actives have a fitted effect of over 70% in size
Target sequence (Q9UGL1 whole entry, looked up): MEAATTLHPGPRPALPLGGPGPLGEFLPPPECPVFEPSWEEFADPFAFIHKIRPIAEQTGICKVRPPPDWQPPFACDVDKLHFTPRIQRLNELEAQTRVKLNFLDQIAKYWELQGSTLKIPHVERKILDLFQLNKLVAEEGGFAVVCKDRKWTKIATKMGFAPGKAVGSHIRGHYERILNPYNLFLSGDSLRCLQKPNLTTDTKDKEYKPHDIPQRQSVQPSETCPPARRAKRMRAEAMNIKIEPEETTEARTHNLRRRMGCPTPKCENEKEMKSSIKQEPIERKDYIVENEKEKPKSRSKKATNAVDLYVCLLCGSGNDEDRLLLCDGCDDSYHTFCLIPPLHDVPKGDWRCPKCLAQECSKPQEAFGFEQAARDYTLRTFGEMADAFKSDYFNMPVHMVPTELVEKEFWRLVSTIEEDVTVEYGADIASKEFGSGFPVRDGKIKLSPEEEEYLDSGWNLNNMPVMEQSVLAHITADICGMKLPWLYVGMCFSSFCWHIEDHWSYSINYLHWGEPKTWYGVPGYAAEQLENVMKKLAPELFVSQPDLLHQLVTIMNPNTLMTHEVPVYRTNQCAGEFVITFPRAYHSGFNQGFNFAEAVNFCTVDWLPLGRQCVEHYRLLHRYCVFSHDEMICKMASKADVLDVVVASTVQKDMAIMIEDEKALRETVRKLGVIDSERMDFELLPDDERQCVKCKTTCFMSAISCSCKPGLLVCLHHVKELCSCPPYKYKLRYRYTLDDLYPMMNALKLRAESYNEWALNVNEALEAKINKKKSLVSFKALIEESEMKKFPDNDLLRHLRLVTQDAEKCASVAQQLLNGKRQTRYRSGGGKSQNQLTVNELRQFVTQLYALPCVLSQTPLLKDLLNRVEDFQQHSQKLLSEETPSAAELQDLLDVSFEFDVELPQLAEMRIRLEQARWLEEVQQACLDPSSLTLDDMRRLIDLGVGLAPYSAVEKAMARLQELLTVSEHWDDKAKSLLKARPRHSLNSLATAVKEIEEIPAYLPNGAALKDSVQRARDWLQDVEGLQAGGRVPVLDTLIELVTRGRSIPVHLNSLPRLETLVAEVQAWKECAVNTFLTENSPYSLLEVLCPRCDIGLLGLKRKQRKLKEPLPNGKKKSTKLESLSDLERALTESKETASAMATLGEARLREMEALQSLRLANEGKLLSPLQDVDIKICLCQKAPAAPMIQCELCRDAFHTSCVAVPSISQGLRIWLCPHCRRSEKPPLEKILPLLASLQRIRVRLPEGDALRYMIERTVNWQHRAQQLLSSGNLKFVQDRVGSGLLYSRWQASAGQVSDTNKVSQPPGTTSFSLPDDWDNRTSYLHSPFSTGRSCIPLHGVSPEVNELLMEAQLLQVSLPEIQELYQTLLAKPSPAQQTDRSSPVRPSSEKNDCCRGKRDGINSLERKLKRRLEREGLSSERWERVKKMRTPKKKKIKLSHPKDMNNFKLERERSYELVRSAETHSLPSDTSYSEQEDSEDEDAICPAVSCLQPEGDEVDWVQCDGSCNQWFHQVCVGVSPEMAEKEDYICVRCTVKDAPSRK
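qHTS format, multiple compound concentrations. Buffer 50 mM HEPES pH 7.5/0.01% Tween-20; 200 nM KDM5BΔAP final; 10 min compound preincubation; substrate-mix levels 12.5 µM peptide, 25 µM α-KG, 0.25 mM NAD⁺; 30 min RT; ΔRFU.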
* marks the source's active call; other numbers are inactive results; i = inactive. Potency means the concentration at half of the fitted maximal effect.

SMILES	KDM5B inhibitor
Cc1cccc(/C=N/NC(=O)c2cccs2)n1	i
Cc1ccccc1-c1cn[nH]c1C1CCN(C(=O)c2cnn3ccccc23)CC1	22.4µM*
O=C(NCc1nnc2ccc(-c3ccccc3)nn12)c1ccco1	28.2µM*
O=C(NCc1ccc(-n2cccn2)cc1)c1cc(Br)ccc1Cl	i
O=C1NCc2ccccc2CC12CCN(Cc1ccnc3ccccc13)CC2	i
Cc1ccccc1NC(=O)CSc1nc2ccccc2nc1C	i
CCOc1ccccc1CN1CCNC(=O)C1CC(=O)N(C)Cc1cnccn1 (stereo not drawn)	i
Cc1cc(C)nc(SCC(=O)Nc2ccccc2C(N)=O)n1	i
CNC(=O)CCn1ncc2cc(OC3CCc4cccc(-c5cnn(C)c5)c43)ccc21 (stereo not drawn)	i
COc1ccc(CCNC(=O)Cn2nnc(-c3cccc(C(F)(F)F)c3)n2)cc1OC	i
CNC(=O)CCn1ncc2cc(OCc3ccccc3-c3cccnc3OC)ccc21	i
CC(C)N1CC[C@@H]2[C@H]1C(=O)NC[C@H](CCC(=O)N1CCc3ccccc31)N2C	i
O=C(c1ccccc1)N1CCC(Oc2nccnc2N2CCOCC2)C1 (stereo not drawn)	i
Oc1cccc(CNC(c2ccccc2)c2ccccc2)c1	i
NC(=O)C(O)(c1ccccc1)c1ccccc1	i
CC(O)CNC(=O)NCCc1ccc(S(N)(=O)=O)cc1 (stereo not drawn)	i
Cc1noc2c(-c3cn[nH]c3)cc(-c3cccc(C(F)(F)F)c3)nc12	i
CC(C)NC(=O)C1c2ccccc2C(=O)N(C2CCCC2)C12CCCC2 (stereo not drawn)	i
COCCNc1nc2cc(C(=O)N[C@@H]3CC[C@@H](N)C3)ccc2n1C	22.4µM*
CCCc1nc2c(-c3ccc(F)cc3)c(C)[nH]n2c(=O)c1Cl	i
Cn1nccc1C(=O)N1CCN(C2CCN(Cc3cccnc3)C2=O)CC1 (stereo not drawn)	i
COc1cc(OC)cc(C(=O)Nc2ccc(N3CCCC3)nc2)c1	i
CCCc1cc(=O)oc2cc(OCC(=O)NC3CCCC3)ccc12	i
O=C(NCc1nnc2c(-c3nc(C4CC4)no3)cccn12)c1ccc(F)cc1Cl	20µM*
O=C(Nc1ccc(F)cc1)c1ccn2cncc2c1	35.5µM*
SMILES	KDM5B inhibitor
CNC(=O)c1ccc2c(c1)NC(C)(COc1ccccc1)CO2 (stereo not drawn)	31.6µM*
Cc1nn2c(c1-c1ccccc1Oc1ccccc1)N(C(=O)c1ccc(F)cc1)CCC2	i
Cc1nc(N2CCC(C(=O)NCCC3=CCCCC3)CC2)cc(C(F)(F)F)n1	i
Cc1[nH]c(-c2ccccc2)nc1C(=O)N[C@H](c1cnn(C)c1)C1CC(O)C1 (stereo partly drawn)	i
O=C(/C=C/Nc1ccc(F)c(Cl)c1)c1ccc(-c2ccccc2)cc1	i
Cc1ccc(CNC(=O)N2CCN(CC(=O)Nc3cccc(C)c3C)CC2)cc1F	i
CCOC(=O)c1ccc(NC(=O)N2CCN(Cc3nc(-c4ccc(C)cc4)oc3C)CC2)cc1	i
COCc1cc(NCCCNc2cccnc2)ncn1	14.1µM*
COc1ccc(-c2noc(C(=O)O)c2[C@@H](C)NC(=O)c2cccn2C)cc1	39.8µM*
CCOc1cc(=O)n2c(c1C(=O)Nc1cc(C)ccc1F)CCCC2	i
COC(=O)Cn1cc(/C=C2/SC(=O)N(C(C)C)C2=O)c2ccccc21	i
CC(=O)NC1(C)CCCN(Cc2cccc(-c3ccccc3)c2)C1 (stereo not drawn)	i
O=C(NCc1ccc(Cl)cc1)[C@@H]1Cc2nc[nH]c2CN1Cc1ccc(Cl)cc1	i
CCCC(C(=O)Nc1nc2ccc(F)cc2s1)c1ccccc1 (stereo not drawn)	i
COCC(=O)N(C1CCOCC1)C1CCN(C(=O)c2ccc(F)cc2F)CC1	i
O=C(CNC(=O)c1ccccc1)OCc1cc(=O)n2ccsc2n1	i
CN(C)c1ccc(CN2Cc3[nH]cnc3C[C@H]2c2nc(-c3ccncc3)no2)cc1	i
Cn1cc(-c2cnc(Nc3ccc(F)cc3)c3c2CCO3)cn1	6.31µM*
Cc1cc(NC(=O)c2nccnc2N)ccc1Br	i
COc1ccc(-c2cc3c(ccn3C)c(C(=O)NCc3c(C)cc(C)[nH]c3=O)n2)cc1	i
O=C(Cn1c(=O)nc(-c2ccccc2)c2ccccc21)NCc1ccc(Cl)cc1	i
CC1(COc2cccnc2)COc2ccc(C(=O)NCCc3ccccc3)cc2N1 (stereo not drawn)	35.5µM*
O=C(O)CCSCC(=O)c1ccc(Br)cc1	i
CCc1ccc(C2C(C(=O)OC(C)C)=C(C)N=C3SCCC(=O)N32)cc1 (stereo not drawn)	i
CN1CCCC2(C1)CN(Cc1cccnc1)c1ccc(C(=O)Nc3ccc(F)cc3)cc12 (stereo not drawn)	i
SMILES	KDM5B inhibitor
CN(Cc1ccccc1)c1ccccc1NCC(=O)NC(N)=O	i
COc1ccc(-c2nc3c(c(=O)[nH]2)CCN(C(=O)Nc2ccc(C)cc2C)C3)cc1	25.1µM*
O=C(Cc1ccccc1)NCC(=O)N1CCN(c2ccccc2F)CC1	i
CCOC(=O)Cc1ccc(NC(=O)N2CCC(CN3CCc4ccccc4C3)CC2)cc1	i
CC(C)C(=O)Nc1ccc(Br)c(Cl)c1	i
Cc1ccc(NC(=O)COC(=O)c2ccc3ccccc3n2)cc1C	i
Cc1cc(C(=O)OCC(=O)Nc2ccc(Br)c(C)c2)c2ccccc2n1	i
Cn1cnc2c1c(=O)n(CC(=O)NCc1ccc(F)cc1)c(=O)n2C	i
CCCNc1c(NC(=O)Cc2ccc(OC)cc2)c(=O)oc2ccccc12	i
COCc1ccc2c(c1)c(OC(C)(C)C(=O)Nc1ccccc1)nn2Cc1cccnc1	i
COc1ccc2c(C)c(CC(=O)NCc3ccc(F)cc3)c(=O)oc2c1C	i
COc1ccc2nc(NS(=O)(=O)c3ccc(Cl)cc3)c(Nc3cc(C)ccc3OC)nc2c1	i
Cn1nc(-c2nncn2CC2CC2)c2c1CCN(C(=O)c1[nH]nc3c1COc1ccccc1-3)C2	i
Cc1ccc2c(c1)C/C(=C\c1cccnc1)C2=O	i
Cc1noc([C@@H]2CN(C(=O)c3ccc4[nH]ccc4c3)C[C@H]2CO)n1	i
N#Cc1cccc(-c2cn3c(n2)N(C(=O)c2ccncc2)CCC3)c1	20µM*
CC(C)(C)CC(=O)NCCc1ccsc1	i
CCN(CC)c1ccc(C(=O)NNC(=S)NCCOC)cc1	i
CN(C)c1ccc2ncc(Nc3ccc(Cl)cn3)n2n1	35.5µM*
COc1ccc(CC(=O)NCC(=O)N2CCN(c3ccccn3)CC2)cc1	31.6µM*
O=C(Nc1cccc(Br)c1)c1ccccc1OCC1CCCO1 (stereo not drawn)	i
CCN(CC)c1cc(CCC(=O)NCCN2CCCCCC2)ccn1	28.2µM*
Cc1ccc(-c2noc([C@@H]3CCCN3C(=O)c3cnccn3)n2)cc1	i
CCc1ccc2oc(C(=O)NCC(c3ccc(C)o3)N3CCCCC3)cc(=O)c2c1 (stereo not drawn)	i
COc1ccccc1-c1cnc2n[nH]c(-c3ccccc3)c2n1	35.5µM*
O=C(Cc1ccccn1)N1CCCC(c2nn(-c3cccc(Cl)c3)c(=O)[nH]2)C1 (stereo not drawn)	i
